Rows were chosen to be rich in hits. Some 21% of all compounds tested hit in one or more screens of this group.
Shiga toxin inh – Shiga toxin inhibition; Vero cells, Shiga toxin protein synthesis inhibition reporter; inhibition, % at 38.7 µM; 290,000 tested, 9.2% active; in the data active means inhibition mostly above about 28%, no sharp cut-off; inactive means mostly below about 43%; further: 0% is about no effect
Pf growth 48h – P. falciparum growth inhibition at 48 hours (one generation); P. falciparum luciferase growth in erythrocytes, 48 h; Potency, µM (top dose mostly 28.7 µM), for the others: at the top dose activity change, negative = inhibition, actives largely listed as inhibitors; 310,000 tested, 5.9% active; further: potency means the concentration at half of the fitted maximal effect; on the % scale 0 is the no-effect control and ±100 the full control effect
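Luciferase-expressing P. falciparum in infected erythrocytes (2% hematocrit, 0.1% parasitemia final) in RPMI 1640/0.5% Albumax were exposed to compound for 48 hours at 37 C, 5% CO2; growth read as luminescence.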
AMA1-RON2 inh – inhibitors of Plasmodium falciparum AMA1-RON2 interaction; AID 720542; AlphaScreen AMA1-biotinylated RON2 peptide binding; 360,000 tested, 0.2% active; Potency, µM (series often up to 58.2 µM), for inactives: at the highest dose activity change, negative = inhibition, hits mostly inhibitors;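 further: potency means the concentration at half of the fitted maximal effect; 0% = vehicle wells and -100% = peptide control; nearly all actives have a fitted effect of over 45% in size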
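AMA1 (3D7) with his tag at 25 nM final met compounds first, then biotinylated RON2 peptide at 25 nM; detection used donor plus acceptor beads, 10 µg/mL apiece, read by AlphaScreen after 30 min at room temperature.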
Pf growth 96h – P. falciparum growth inhibition at 96 hours. P. falciparum luciferase reporter growth, 96 h. Potency, µM (top dose mostly 28.7 µM), for the others: at the highest dose activity change, negative = inhibition, hits mostly inhibitors. 320,000 tested, 6.9% active. AID 504834; further: potency means the concentration at half of the fitted maximal effect; on the % scale 0 is the no-effect control and ±100 the full control effect
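Cell-based qHTS: luciferase-tagged P. falciparum in erythrocytes (2% hematocrit, 0.05% parasitemia final) incubated with compounds for 96 hours, 37 C, 5% CO2; luciferase detection reagent then added and luminescence measured.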
HCV inh – inhibitors of hepatitis C virus infection | Huh7.5.1 HCVcc-Cre infection, luciferase reporter, 44 h | Potency, µM (highest dose often 41.8 µM), without a hit: top-dose activity change, negative = inhibition, usual class: inhibitors | 340,000 tested, 3.4% active | AID 651820; further: potency means the concentration at half of the fitted maximal effect; on the % scale 0 is the no-effect control and ±100 the full control effect
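After 44 h co-culture of compound, cells and HCVcc-Cre (~0.5 moi), substrate is added for 15 min at room temperature and luciferase measured over 15 sec. Cells were seeded at 1,000/well and pre-cultured 4 h.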
Cycloheximide cs – counter-screen for Shiga toxin inhibitors: cycloheximide protein synthesis inhibition; cell reporter, cycloheximide protein synthesis inhibition counterscreen; max response, %; 300,000 tested, 12% active; AID 2314; in the data active means max response mostly above about 13%, no sharp cut-off; inactive means mostly below about 14%; further: read at 38.3 µM for the half of the compounds with a filed dose; 0% is about no effect
* hit, by the source's call; [ ] = remark or other dose. Unless noted, the call rests on the fitted dose curve; in most records, active means well fitted curve in the direction sought with a large enough effect; inconclusive means small, poorly fitted or top-dose-only effect, or another doubt; inactive means no such curve, though single readings can be large; an effect the other way counts as inactive or inconclusive.

For O=C1c2ccccc2NC(c2ccc3c(c2)OCO3)N1O (stereo unspecified) the results were Shiga toxin inh 13.0, Pf growth 48h -26.2%, AMA1-RON2 inh 11.4%, Pf growth 96h 0.37µM*, HCV inh -21.5% and Cycloheximide cs 11.4.
Screening COc1ccccc1C(=O)NNC(=S)NC(=O)c1cc(OC)c(OC)c(OC)c1 returned Shiga toxin inh -11.1, Pf growth 48h -11.9%, AMA1-RON2 inh 110.7%, Pf growth 96h 13.1µM*, HCV inh inconclusive and Cycloheximide cs -2.5.
`CCCC(=O)C1C(=O)CC(C)(C)C(c2cc(C)no2)C1=O` (stereo unspecified) gave Shiga toxin inh -3.4, Pf growth 48h 7.0%, AMA1-RON2 inh -2.0%, Pf growth 96h 0.117µM*, HCV inh -0.8% and Cycloheximide cs -4.7.
`CCn1c(NCc2ccccc2Cl)nc2ccccc21` gave Shiga toxin inh 24.4*, Pf growth 48h inconclusive, AMA1-RON2 inh -2.6%, Pf growth 96h 3.9%, HCV inh inconclusive and Cycloheximide cs 29.1.
For CCN(c1ccccc1)S(=O)(=O)c1ccc(OC)c(NC(=O)Cc2ccc(OC)c(OC)c2)c1 the results were Pf growth 48h inconclusive, AMA1-RON2 inh -9.6%, Pf growth 96h inconclusive and HCV inh 6.31µM*.
`COc1ccc(C(=O)NCCc2nnc3ccc(SCC(=O)Nc4ccccc4F)nn23)cc1` gave Shiga toxin inh -11.5, Pf growth 48h 22.6%, AMA1-RON2 inh -10.8%, Pf growth 96h -25.8%, HCV inh 7.9% and Cycloheximide cs -5.2.
`O=S(=O)(c1ccc(-c2nnco2)cc1)N1CCCCC1` gave Shiga toxin inh -4.5, Pf growth 48h 8.6%, AMA1-RON2 inh -7.7%, Pf growth 96h 0.1%, HCV inh 12.9% and Cycloheximide cs -3.0.
COc1cc2[nH]c(=S)nc(NCCC(C)C)c2cc1OC was read as Shiga toxin inh 7.0, Pf growth 48h inconclusive, AMA1-RON2 inh 53.6%, Pf growth 96h 37.6%, HCV inh 8.5% and Cycloheximide cs -3.0.
Screening Cc1cccc(NS(=O)(=O)c2cccc(C(=O)NCC3(N4CCOCC4)CCCCC3)c2)c1 returned AMA1-RON2 inh -5.8% and HCV inh inconclusive.
`COc1ccc(CCNc2nc(N3CCCCC3)nc(N3CCCCC3)n2)cc1OC` gave Shiga toxin inh -1.6, Pf growth 48h 13.1µM*, AMA1-RON2 inh -19.7%, Pf growth 96h 14.0%, HCV inh 22.4µM* and Cycloheximide cs -2.0.
For O=C1c2cccc(OCC(=O)N3N=C(c4cccs4)CC3c3ccc(F)cc3)c2CCN1Cc1cccnc1 (stereo unspecified) the results were Shiga toxin inh -27.0, Pf growth 48h 1.47µM*, AMA1-RON2 inh -5.4%, Pf growth 96h inconclusive, HCV inh inconclusive and Cycloheximide cs -5.5.
`CCCC(c1nnnn1Cc1ccc(OC)cc1)N1CCN(c2ccccc2OC)CC1` (stereo unspecified) gave Shiga toxin inh 9.1, Pf growth 48h 10.4µM*, AMA1-RON2 inh -14.9%, HCV inh inconclusive and Cycloheximide cs -3.9.
Screening C[C@@H]1CN([C@H](C)CO)C(=O)c2cc(Br)cnc2O[C@@H]1CN(C)C(=O)NC1CCCC1 returned AMA1-RON2 inh 7.2%.
O=C(Nc1cccc(NC(=O)c2ccc(Br)o2)c1)c1ccccc1 was read as Shiga toxin inh 21.4, Pf growth 48h 18.3%, AMA1-RON2 inh -13.1%, Pf growth 96h 22.7%, HCV inh -24.5% and Cycloheximide cs 6.6.
For Cc1ccc(S(=O)(=O)NN=CC2(c3ccccc3)CC2)cc1 the results were AMA1-RON2 inh 5.9%.
`COc1ccc(-c2csc(C(NC(C)=O)c3ccccc3)n2)cn1` (stereo unspecified) gave AMA1-RON2 inh 15.3%.
For O=S(=O)(c1ccccc1)N1N=C(c2ccccc2)CC1c1ccccc1F (stereo unspecified) the results were Shiga toxin inh -1.4, Pf growth 48h inconclusive, AMA1-RON2 inh 2.9%, Pf growth 96h 32.9%, HCV inh inconclusive and Cycloheximide cs 0.0.
For COc1ccc(Nc2nc(-c3cccs3)nc3ccccc23)cc1S(=O)(=O)N1CCOCC1 the results were AMA1-RON2 inh -9.2% and HCV inh 2.82µM*.
Cc1ccc2nc(NC(=O)C3CCN(S(=O)(=O)c4cccnc4)CC3)sc2c1 was read as Shiga toxin inh 45.2, AMA1-RON2 inh -5.6%, Pf growth 96h 66.2%, HCV inh inconclusive and Cycloheximide cs -1.5.
O=C(CSCc1nc2c(nnn2Cc2ccc(F)cc2)c(=O)[nH]1)Nc1cccc(C(F)(F)F)c1 was read as Shiga toxin inh -14.0, Pf growth 48h -7.9%, AMA1-RON2 inh -5.7%, Pf growth 96h 3.5%, HCV inh 26.1% and Cycloheximide cs -3.1.
Screening Cc1nc(C)c(/C(O)=C\c2nc3ccc([N+](=O)[O-])cc3oc2=O)o1 returned Shiga toxin inh 19.7, Pf growth 48h 34.4%, AMA1-RON2 inh 52.5%, Pf growth 96h 68.0%, HCV inh 0.6% and Cycloheximide cs 10.4.
`O=C(NCc1ccccc1)c1cc(-c2cccs2)on1` gave Shiga toxin inh 77.1*, Pf growth 48h 48.9%, AMA1-RON2 inh -4.0%, Pf growth 96h 3.3%, HCV inh -8.4% and Cycloheximide cs 42.7*.
Screening O=C(NCC1(N2CCOCC2)CCCCC1)c1cccc(S(=O)(=O)Nc2ccc(F)cc2)c1 returned Pf growth 48h 10.4µM*, AMA1-RON2 inh -6.1%, Pf growth 96h inconclusive and HCV inh -22.0%.
For CN1CCN(C(=O)c2ccc(-c3cnc4cccnn34)cc2)CC1 the results were AMA1-RON2 inh 22.2%.
For Cc1cccc(-c2nn(-c3ccccc3)cc2C(=O)NCC(c2cccs2)N2CCOCC2)c1 (stereo unspecified) the results were Pf growth 48h 13.1µM*, AMA1-RON2 inh -18.5%, Pf growth 96h inconclusive and HCV inh inconclusive.
For CC(=O)N1CCN(C(=O)c2ccc3oc(CCCc4ccccc4)nc3c2)CC1 the results were Shiga toxin inh 15.9, Pf growth 48h 0.0%, AMA1-RON2 inh 1.1%, Pf growth 96h 13.1µM*, HCV inh 14.0% and Cycloheximide cs 34.5*.
O=C1C(=Cc2ccco2)CCC1=Cc1ccco1 was read as AMA1-RON2 inh inconclusive and HCV inh 0.3%.
Cn1cnc(S(=O)(=O)N2CCCCC2c2cc(C(=O)NCc3ccc(F)cc3)no2)c1 (stereo unspecified) was read as AMA1-RON2 inh -0.5%.
